From PubChem BioAssay (Tox21) come the findings set out here.

Experiment [1] can be described thus: Nuclear factor erythroid 2-related factor 2/antioxidant responsive element (Nrf2/ARE) small molecule agonists: qHTS cell viability counter screen in human keratinocytes (AID 1919968; active means well fitted curve in the direction sought with a large enough effect in the repeat runs; an effect the other way counts as inactive or inconclusive; further: nearly all actives have a fitted effect of over 55% in size). The method in brief: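 Viability counter-screen: KeratinoSens reporter cells, DMSO-delivered compounds, 23 h at 37 C, CellTiter-Fluor fluorescence.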
Experiment [2] can be described thus: Nuclear factor erythroid 2-related factor 2/antioxidant responsive element (Nrf2/ARE) small molecule agonists: luciferase reporter gene qHTS assay in human keratinocytes (AID 1919969). Further: nearly all actives have a fitted effect of over 35% in size.
Experiment [3] concerns the target Gonadotropin-releasing hormone receptor (Homo sapiens) (UniProt P30968). The experiment is described as follows: Human gonadotropin-releasing hormone receptor (GnRHR) small molecule agonists, calcium flux assay in GnRHR-HEK293 cells (AID 1920063). Further: nearly all actives have a fitted effect of over 35% in size. The method in brief: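 Tox21-format agonist screen using human GnRHR-expressing HEK293 cells and a fluorescent calcium dye; kinetic 3-min fluorescence reading after compound addition, 15-point concentration series run in triplicate.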

Experiment [4] concerns the target KiSS-1 receptor (Homo sapiens) (UniProt Q969F8). The experiment is described as follows: Human kisspeptin (KISS1R) small molecule agonists, calcium flux assay in KISS1R-HEK293 cells (AID 1920064; active means well fitted curve in the direction sought with a large enough effect in the repeat runs; an effect the other way counts as inactive or inconclusive). The method in brief: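 Intracellular calcium mobilization in KISS1R-HEK293 cells was recorded by fluorescence (Ex/Em 480/540) for 3 min following compound addition to cells pre-loaded 1 h with calcium dye.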

A short description of experiment [5]: G protein-coupled receptor (GPCR) small molecule agonists, calcium flux assay: HEK293 wild type cell line counter screen (AID 1920065). The method in brief: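 In this agonist-mode screen, ATP is the positive control and DMSO the vehicle. Cells grow 18 h before a 1 h dye incubation at 37 C; signal is taken at Ex/Em 480/540 over 3 min.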
A short description of experiment [6]: p53 small molecule agonists, cell-based qHTS assay with human liver microsomes (AID 1963577). Put shortly:
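p53RE-bla reporter cells were pre-incubated 5 h at 37 C, then treated with compounds plus human liver microsomes (0.5 mg/mL final) and NADPH (0.5 mg/mL final) for 16 h at 37 C. Beta-lactamase activity was read by LiveBLAzer fluorescence after 2 h at room temperature.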

A short description of experiment [7]: p53 small molecule agonists, cell-based qHTS assay with rat liver microsomes (AID 1963578). Put shortly:
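p53RE-bla cells were exposed to compounds together with rat liver microsomes (0.5 mg/mL final) and NADPH (0.5 mg/mL final) for 16 h at 37 C, then read by LiveBLAzer beta-lactamase fluorescence after 2 h at room temperature.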

Experiment [8] can be described thus: p53 small molecule agonists, cell-based qHTS assay with human liver microsomes: qHTS cell viability counter screen (AID 1963579). Further: nearly all actives have a fitted effect of over 45% in size. The method in brief: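 p53RE-bla cells (4,000/well) were pre-incubated 5 h at 37 C, then given compounds in DMSO plus human liver microsomes (0.5 mg/mL final) and NADPH (0.5 mg/mL final) for 16 h at 37 C. Viability was read by CellTiter-Glo luminescence.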

Experiment [9] in a line: p53 small molecule agonists, cell-based qHTS assay with rat liver microsomes: qHTS cell viability counter screen (AID 1963580). Further: nearly all actives have a fitted effect of over 45% in size. Put shortly:
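p53RE-bla HCT-116 cells were exposed 16 h at 37 C to compounds with rat liver microsomes (0.5 mg/mL) and NADPH (0.5 mg/mL). Viability was measured in the same wells as ATP content by CellTiter-Glo luminescence.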

Experiment [10] in a line: p53 small molecule agonists, cell-based qHTS assay: qHTS cell viability counter screen (AID 1963581). Further: nearly all actives have a fitted effect of over 45% in size. The method in brief:
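Compounds are pinned onto HCT-116 p53RE-bla cells and left 16 h at 37 C. Following the reporter FRET read, ATP is quantified by CellTiter-Glo luminescence after 30 min at room temperature.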

Experiment [11] in a line: p53 small molecule agonists, cell-based qHTS assay (AID 1963582; active means well fitted activation curve with a large enough effect in the signal ratio in the repeat runs, not every such curve was filed as active; the % refers to the signal ratio). Put shortly:
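Agonist activity was scored from beta-lactamase FRET fluorescence in p53RE-bla cells treated 16 h at 37 C with compounds in DMSO, substrate incubation being 2 h at room temperature.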

Experiment [12] has as its target 5-hydroxytryptamine receptor 2A (Homo sapiens) (UniProt P28223). The experiment is described as follows: 5-hydroxytryptamine receptor 2A (HTR2A) small molecule agonists, cell-based qHTS assay (AID 1963587). Further: nearly all actives have a fitted effect of over 30% in size. The method in brief: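 CHO cells stably expressing human HTR2A, plated 18 h, loaded with calcium dye 1 h at 37 C. Agonist mode: compounds added and intracellular calcium fluorescence recorded kinetically for 2 min at 1 sec intervals.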

The target of experiment [13] is Muscarinic acetylcholine receptor M1 (Homo sapiens) (UniProt P11229). Nature of the experiment: Cholinergic receptor muscarinic 1 (CHRM1) small molecule antagonists, cell-based qHTS assay (AID 1963588). Further: nearly all actives have a fitted effect of over 40% in size. Further: potency means the concentration at half of the fitted maximal effect. Put shortly:
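CHRM1-CHO calcium-flux assay, antagonist mode. Cells were seeded 18 h, dye-loaded 1 h at 37 C and given compound for 5 min at RT, then acetylcholine was added at 50nM. FDSS fluorescence was read 3 min; 15 concentrations, three runs.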

Experiment [14] shares this target. The experiment is described as follows: Cholinergic receptor muscarinic 1 (CHRM1) small molecule agonists, cell-based qHTS assay (AID 1963589). Further: nearly all actives have a fitted effect of over 35% in size. Put shortly:
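Stable CHRM1-CHO cells (human receptor) were incubated 18 h, dye-loaded for 1 h at 37 C and exposed to test compounds for agonist activity, with calcium-dependent fluorescence followed kinetically.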

A short description of experiment [15]: cAMP Responsive Elements (CRE) small molecule antagonists, cell-based qHTS assay (AID 1963591; active means well fitted inhibition curve with a large enough effect in the signal ratio in the repeat runs, not every such curve was filed as active; the % refers to the signal ratio). The method in brief: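 qHTS in CRE-bla HEK 293T cells: compound in DMSO, then 0.25 uM NKH477 (final), 3 h at 37 °C/5% CO2; beta-lactamase FRET read-out after 2 h substrate incubation.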
In experiment [16] the target is Beta-2 adrenergic receptor (Homo sapiens) (UniProt P07550). Nature of the experiment: Adrenergic beta2 receptor (ADRB2) small molecule antagonists, cell-based qHTS assay (AID 1963592). Further: series mostly up to about 92 µM; nearly all actives have a fitted effect of over 50% in size. Put shortly: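 Cells (CHO, stable ADRB2 overexpression) incubated 18-20hr at 37C; compounds added from DMSO; agonist mix (1nM isoproterenol, 100uM IBMX, 25uM Ro-20-1724) added; 0.5hr RT; d2-cAMP and anti-cAMP-cryptate added; 1hr RT; 665/615 nm read.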
Sequence of Beta-2 adrenergic receptor (Homo sapiens) (P07550 whole entry, looked up): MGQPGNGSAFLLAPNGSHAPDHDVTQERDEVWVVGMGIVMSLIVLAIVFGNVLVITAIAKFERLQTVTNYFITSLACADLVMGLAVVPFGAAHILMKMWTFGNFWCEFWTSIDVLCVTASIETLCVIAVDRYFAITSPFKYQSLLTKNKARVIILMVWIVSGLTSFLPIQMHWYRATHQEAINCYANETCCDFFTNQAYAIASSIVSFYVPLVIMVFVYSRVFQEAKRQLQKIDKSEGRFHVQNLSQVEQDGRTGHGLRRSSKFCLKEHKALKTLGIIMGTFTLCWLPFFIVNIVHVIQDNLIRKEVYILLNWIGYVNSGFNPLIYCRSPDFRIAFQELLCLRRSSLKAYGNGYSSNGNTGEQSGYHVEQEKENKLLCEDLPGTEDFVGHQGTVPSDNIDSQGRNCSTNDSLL

The target in experiment [17] is D(2) dopamine receptor (Homo sapiens) (UniProt P14416). Nature of the experiment: Dopamine D2 receptor (DRD2) small molecule agonists, cell-based qHTS assay (AID 1963594). Further: nearly all actives have a fitted effect of over 35% in size. Put shortly: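 HEK293 cells stably expressing human DRD2, pre-treated with PDE inhibitor Ro20-1724 (0.1 mM final) and compound 10 min at room temperature, then stimulated with NKH477 (200nM […]) for 30 min. cAMP read by HTRF (665/620 nm).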
Sequence of D(2) dopamine receptor (Homo sapiens) (P14416 whole entry, looked up): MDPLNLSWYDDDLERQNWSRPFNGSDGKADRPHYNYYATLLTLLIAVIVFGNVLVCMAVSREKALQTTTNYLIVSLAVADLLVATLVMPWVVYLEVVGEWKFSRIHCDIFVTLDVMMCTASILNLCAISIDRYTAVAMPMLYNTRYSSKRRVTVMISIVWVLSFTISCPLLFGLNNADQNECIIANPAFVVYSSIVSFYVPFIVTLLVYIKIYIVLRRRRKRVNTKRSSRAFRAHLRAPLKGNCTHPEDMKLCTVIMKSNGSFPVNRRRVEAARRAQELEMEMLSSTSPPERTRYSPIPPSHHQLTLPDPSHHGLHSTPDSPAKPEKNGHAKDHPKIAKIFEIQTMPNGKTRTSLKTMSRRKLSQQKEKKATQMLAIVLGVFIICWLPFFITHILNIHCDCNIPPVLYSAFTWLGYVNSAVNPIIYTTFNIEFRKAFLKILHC

For experiment [18] the target is unchanged. Nature of the experiment: Dopamine D2 receptor (DRD2) small molecule antagonists, cell-based qHTS assay (AID 1963595; active means well fitted inhibition curve with a large enough effect in the signal ratio in the repeat runs, with a control signal flat; the % refers to the signal ratio; further: potency means the concentration at half of the fitted maximal effect). Put shortly: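 Cells were plated and grown for 24 h at 37 °C. Ro20-1724 (0.1 mM final) went in first, then compound for 10 min. NKH477 (200 nM) with quinpirole (12 nM) followed for 30 min at RT, then HTRF detection reagents for 1 h.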

A short description of experiment [19]: cAMP Responsive Elements (CRE) small molecule agonists, cell-based qHTS assay (AID 1963590). The method in brief: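 FRET-based beta-lactamase readout (LiveBLAzer B/G, 2 h RT) quantified CRE activation in HEK 293T CRE-bla cells after 3 h treatment with DMSO-dissolved compounds.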
The target of experiment [20] is Beta-2 adrenergic receptor (Homo sapiens) (UniProt P07550). The experiment is described as follows: Adrenergic beta2 receptor (ADRB2) small molecule agonists, cell-based qHTS assay (AID 1963593). Further: potency means the concentration at half of the fitted maximal effect.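 On activation: CHO cells stably overexpressing human ADRB2.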 Put shortly: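 CHO cells stably over-expressing ADRB2 were plated overnight at 37C, then dosed with compounds plus a stimulation mix containing 100uM IBMX and 25uM Ro-20-1724 for 0.5hr at room temperature. cAMP was measured by HTRF competition, 1hr.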

Inconclusive results are not listed. The source holds several records for some structures; these can differ, active in one and inactive in another. Activity calls are given as the source filed them. Unless noted, the call rests on the fitted dose curve.

Sequence of 5-hydroxytryptamine receptor 2A (Homo sapiens) (P28223 whole entry, looked up): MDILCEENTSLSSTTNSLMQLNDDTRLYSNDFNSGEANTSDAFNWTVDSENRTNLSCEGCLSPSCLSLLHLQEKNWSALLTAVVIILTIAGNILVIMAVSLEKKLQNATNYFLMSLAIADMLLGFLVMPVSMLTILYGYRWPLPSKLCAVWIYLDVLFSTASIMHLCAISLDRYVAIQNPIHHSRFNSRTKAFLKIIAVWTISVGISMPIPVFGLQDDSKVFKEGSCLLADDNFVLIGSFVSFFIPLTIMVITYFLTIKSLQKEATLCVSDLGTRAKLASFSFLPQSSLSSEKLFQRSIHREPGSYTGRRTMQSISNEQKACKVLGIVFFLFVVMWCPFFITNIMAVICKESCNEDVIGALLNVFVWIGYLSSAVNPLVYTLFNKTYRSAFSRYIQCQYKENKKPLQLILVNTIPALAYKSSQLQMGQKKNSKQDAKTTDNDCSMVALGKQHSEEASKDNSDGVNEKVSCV
Sequence of Muscarinic acetylcholine receptor M1 (Homo sapiens) (P11229 whole entry, looked up): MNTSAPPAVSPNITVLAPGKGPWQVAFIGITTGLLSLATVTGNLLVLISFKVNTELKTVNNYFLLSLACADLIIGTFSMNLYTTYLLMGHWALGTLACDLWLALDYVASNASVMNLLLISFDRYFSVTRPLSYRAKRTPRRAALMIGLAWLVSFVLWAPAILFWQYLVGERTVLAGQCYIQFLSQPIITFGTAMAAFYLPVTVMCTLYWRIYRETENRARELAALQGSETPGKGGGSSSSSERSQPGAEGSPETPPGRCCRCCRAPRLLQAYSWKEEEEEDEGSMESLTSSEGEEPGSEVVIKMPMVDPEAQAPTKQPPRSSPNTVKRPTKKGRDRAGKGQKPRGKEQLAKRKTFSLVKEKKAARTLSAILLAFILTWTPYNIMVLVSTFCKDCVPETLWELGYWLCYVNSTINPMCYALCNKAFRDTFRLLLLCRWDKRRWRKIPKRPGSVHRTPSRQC
Sequence of Gonadotropin-releasing hormone receptor (Homo sapiens) (P30968 whole entry, looked up): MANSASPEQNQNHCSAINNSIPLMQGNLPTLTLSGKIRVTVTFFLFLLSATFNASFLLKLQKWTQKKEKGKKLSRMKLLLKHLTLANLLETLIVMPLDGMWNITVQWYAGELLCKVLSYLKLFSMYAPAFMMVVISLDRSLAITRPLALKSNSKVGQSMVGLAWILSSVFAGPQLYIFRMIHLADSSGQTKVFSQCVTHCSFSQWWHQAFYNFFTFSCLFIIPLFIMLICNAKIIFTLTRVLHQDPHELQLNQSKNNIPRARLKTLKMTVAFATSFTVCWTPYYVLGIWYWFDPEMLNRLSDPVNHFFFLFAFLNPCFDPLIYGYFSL
Sequence of KiSS-1 receptor (Homo sapiens) (Q969F8 whole entry, looked up): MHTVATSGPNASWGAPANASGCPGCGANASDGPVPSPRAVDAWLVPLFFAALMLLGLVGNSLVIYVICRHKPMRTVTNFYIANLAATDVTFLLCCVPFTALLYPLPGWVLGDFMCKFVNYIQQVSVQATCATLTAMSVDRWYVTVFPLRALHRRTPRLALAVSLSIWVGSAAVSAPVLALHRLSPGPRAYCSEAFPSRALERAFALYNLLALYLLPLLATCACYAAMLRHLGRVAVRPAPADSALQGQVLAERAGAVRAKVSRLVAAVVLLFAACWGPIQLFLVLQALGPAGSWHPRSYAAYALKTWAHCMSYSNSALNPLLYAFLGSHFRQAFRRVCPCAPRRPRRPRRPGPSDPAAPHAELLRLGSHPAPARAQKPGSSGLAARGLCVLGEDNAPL

As to `O=[N+]([O-])c1ccccc1CCO`, the Potency entry in experiment [1], in [2], in experiment [3], in experiment [4], in [5] and in [6] was “inactive” throughout. Also, the Potency entry in [7], in experiment [8], in [9], in [10], in experiment [11] and in [12] was “inactive” each time. Further, the Potency entry in experiment [14], in experiment [15], in experiment [16], in [17] and in [18] was “inactive” throughout. Moreover, the Potency in experiment [13] is 1.1 nM (active).
As to `Cc1c(C(=O)c2c[nH]n(C)c2=O)ccc(S(C)(=O)=O)c1C1=NOCC1`, the Potency result in experiment [1], in experiment [2], in [3], in experiment [4], in [5] and in experiment [6] was “inactive” in each case. Moreover, the Potency entry in [7], in experiment [8], in experiment [9], in [10], in experiment [11] and in experiment [12] was “inactive” throughout. Further, the Potency entry in experiment [13], in experiment [19], in [15], in experiment [16], in experiment [20] and in experiment [17] was “inactive” in each case. The Potency entry in experiment [18] was “inactive”.
Turning to `COC(=O)CCC(=O)O`, the Potency entry in experiment [1], in [2], in experiment [3], in [4], in experiment [5] and in [6] was “inactive” throughout. Moreover, the Potency entry in experiment [7], in [8], in experiment [9], in experiment [10], in experiment [12] and in experiment [13] was “inactive” throughout. The Potency entry in [14], in experiment [19], in experiment [15], in experiment [16], in [17] and in [18] was “inactive” throughout.
With `C=C(C)C(=O)OCCC(F)(F)C(F)(F)C(F)(F)C(F)(F)C(F)(F)C(F)(F)F`, the Potency result in experiment [1], in experiment [2], in experiment [3], in experiment [4], in experiment [5] and in experiment [6] was “inactive” in each case. Further, the Potency result in experiment [7], in experiment [8], in experiment [9], in experiment [10], in [12] and in experiment [13] was “inactive” in each case. Besides, the Potency result in experiment [14], in experiment [16], in experiment [20], in experiment [17] and in experiment [18] was “inactive” each time.
With `CC(=O)OCCOCCOCCOC(C)=O`, the Potency result in experiment [1], in [2], in experiment [3], in [4], in [5] and in experiment [6] was “inactive” throughout. The Potency entry in experiment [7], in experiment [8], in experiment [9], in [11], in [12] and in experiment [13] was “inactive” each time. Also, the Potency result in [14], in experiment [19], in [15], in [16], in experiment [17] and in experiment [18] was “inactive” in each case. Besides, the Potency in [20] was 53.8 µM (active) and inactive.
On to `COc1cc(N)c(Cl)cc1C(=O)NC1CCN(Cc2ccccc2)CC1`, for which the Potency result in experiment [1], in experiment [2], in [3], in [4], in [5] and in experiment [6] was “inactive” throughout. The Potency entry in experiment [7], in experiment [8], in experiment [9], in experiment [10], in experiment [12] and in experiment [13] was “inactive” throughout. Besides, the Potency entry in experiment [14], in experiment [19], in experiment [15], in experiment [16] and in experiment [17] was “inactive” throughout. Besides, the Potency in experiment [18] was 29.8 nM (active).
